Measured values as given in PubChem BioAssay (NCATS).
Inconclusive results are not listed. Entries that show only a call come without a potency. Calls of active or inactive are those of the source. Unless noted, the call rests on the fitted dose curve; in most records, active means well fitted curve in the direction sought with a large enough effect; inconclusive means small, poorly fitted or top-dose-only effect, or another doubt; inactive means no such curve, though single readings can be large; an effect the other way counts as inactive or inconclusive.

What was measured:
[1] = biological target: Cytochrome P450 1A2 (Homo sapiens) (UniProt P05177); assay: p450-cyp1a2 (AID 410; calls by dose curve; further: potency means the concentration at half of the fitted maximal effect)
Outline: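 Luminescent demethylation readout: Luciferin-ME (100uM, equal to Km) turned over by 20nM CYP1A2 for 60 min at room temperature after NADPH regeneration addition, following 10 min compound preincubation. Normalization used 57 uM furafylline as full inhibition.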

[2] = biological target: Mitogen-activated protein kinase 10 (Mus musculus) (UniProt Q61831); assay: JNK3 AlphaScreen Assay (AID 530; active means well fitted curve in either direction with a large enough effect, not every such curve was filed as active;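 further: kinase came from lysate of stimulated human HepG2 cells; signal reports phosphorylation of biotinylated GST-cJun 1-79 at Ser73 with 10 µM ATP; series mostly up to about 57 µM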)
Outline: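 qHTS titrations with 15 min compound pre-incubation before adding ATP (10 uM final). Read-out: AlphaScreen of Ser73-phosphorylated biotin-GST-cJun using HepG2 lysate JNK3 activated by IL-1β and TNFα.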

[3] = biological target: 3',5'-cyclic-AMP phosphodiesterase 4B (Homo sapiens) (UniProt Q07343); assay: qHTS Assay for Inhibitors of PDE-IV (AID 607; active means well fitted activation curve with a large enough effect in the main read-out, with a control signal flat, not every such curve was filed as active)
Outline: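 The readout is membrane depolarisation from a cAMP-sensing CNG channel, detected with a potential dye at ex 535/em 590. Cells were HEK293-derived (endogenous PDE-IV) at 1000 cells/well, titrated up to 22.9 uM final.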

[4] = biological target: Cytochrome P450 3A4 (Homo sapiens) (UniProt P08684); assay: qHTS Assay for Activators of Cytochrome P450 3A4 (AID 885); further: nearly all actives have a fitted effect of over 65% in size
Outline: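 Activators are scored by enhanced luminescence from CYP3A4 conversion of luciferin-PPXE (25uM, equal to KM) to luciferin, after 60 min at RT with an NADPH-regenerating system.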

[5] = biological target: Cytochrome P450 2D6 (Homo sapiens) (UniProt P10635); assay: qHTS Assay for Inhibitors and Substrates of Cytochrome P450 2D6 (AID 891); further: nearly all actives have a fitted effect of over 60% in size; further: potency means the concentration at half of the fitted maximal effect
Outline: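 Luminescent read-out of luciferin formed by 5 nM human CYP2D6 demethylating 30 uM Luciferin-ME EGE (Km level) over 60 min at room temperature after NADPH regeneration addition. Data normalized to full inhibition by 1.43 uM quinidine.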

[6] = biological target: Cytochrome P450 2C19 (Homo sapiens) (UniProt P33261); assay: qHTS Assay for Inhibitors and Substrates of Cytochrome P450 2C19 (AID 899); further: nearly all actives have a fitted effect of over 60% in size; further: potency means the concentration at half of the fitted maximal effect
Outline: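 Luminescence readout of luciferin formed from 10uM Luciferin-H EGE (KM level) by 5 nM CYP2C19 in 50mM KPO4. 60 min NADPH-driven reaction at 37C after 10 min compound preincubation; data scaled to 57uM ketoconazole inhibition.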

[7] = biological target: Cytochrome P450 2C9 (Homo sapiens) (UniProt P11712); assay: qHTS Assay for Inhibitors and Substrates of Cytochrome P450 2C9 (AID 883); further: potency means the concentration at half of the fitted maximal effect; nearly all actives have a fitted effect of over 60% in size
Outline: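 Luminescent read-out of deoxyluciferin hydroxylation, normalized to 57uM sulphaphenazole (AC100). Reaction: 10nM enzyme, 100uM Luciferin-H (equal to KM), 25mM KPO4, 10 min compound preincubation, then 60 min with NADPH regeneration, both at 37C.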

[8] = biological target: Cytochrome P450 3A4 (Homo sapiens) (UniProt P08684); assay: qHTS Assay for Inhibitors and Substrates of Cytochrome P450 3A4 (AID 884); further: potency means the concentration at half of the fitted maximal effect; nearly all actives have a fitted effect of over 50% in size
Outline: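 Luminescent readout of luciferin produced by CYP3A4 (20 nM) dealkylation of Luciferin-PPXE, 25 uM (its KM). NADPH-driven reaction ran 60 min at RT after 10 min compound preincubation; data scaled to 57 uM ketoconazole as 100% inhibition.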

Chain of Cytochrome P450 2C9 (Homo sapiens) (P11712 whole entry, looked up): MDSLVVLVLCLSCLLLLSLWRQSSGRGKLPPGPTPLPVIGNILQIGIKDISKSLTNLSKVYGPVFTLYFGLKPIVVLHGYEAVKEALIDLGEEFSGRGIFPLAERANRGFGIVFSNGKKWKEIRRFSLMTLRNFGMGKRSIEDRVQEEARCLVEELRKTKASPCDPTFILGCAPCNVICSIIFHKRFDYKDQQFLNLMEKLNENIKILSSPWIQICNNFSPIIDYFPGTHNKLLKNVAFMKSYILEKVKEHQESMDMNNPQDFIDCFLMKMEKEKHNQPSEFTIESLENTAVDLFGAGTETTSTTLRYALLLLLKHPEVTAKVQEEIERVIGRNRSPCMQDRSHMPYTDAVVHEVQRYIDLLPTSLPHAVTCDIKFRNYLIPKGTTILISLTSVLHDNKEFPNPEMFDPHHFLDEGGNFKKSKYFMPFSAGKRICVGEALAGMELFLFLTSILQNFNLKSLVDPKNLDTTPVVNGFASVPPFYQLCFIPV
Chain of Cytochrome P450 3A4 (Homo sapiens) (P08684 whole entry, looked up): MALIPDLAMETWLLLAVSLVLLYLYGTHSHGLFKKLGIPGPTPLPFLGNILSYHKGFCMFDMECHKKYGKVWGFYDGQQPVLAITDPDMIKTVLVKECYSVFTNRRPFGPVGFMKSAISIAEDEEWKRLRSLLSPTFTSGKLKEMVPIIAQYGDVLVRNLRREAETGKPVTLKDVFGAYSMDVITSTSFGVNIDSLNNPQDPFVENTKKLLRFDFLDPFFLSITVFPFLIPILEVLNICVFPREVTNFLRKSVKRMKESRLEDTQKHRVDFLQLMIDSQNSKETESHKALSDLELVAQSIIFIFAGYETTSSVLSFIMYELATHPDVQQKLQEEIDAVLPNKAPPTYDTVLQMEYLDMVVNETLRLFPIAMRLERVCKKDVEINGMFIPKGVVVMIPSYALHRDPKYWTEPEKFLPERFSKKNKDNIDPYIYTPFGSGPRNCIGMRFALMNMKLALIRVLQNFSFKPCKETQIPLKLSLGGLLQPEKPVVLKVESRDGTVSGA
Chain of Cytochrome P450 1A2 (Homo sapiens) (P05177 whole entry, looked up): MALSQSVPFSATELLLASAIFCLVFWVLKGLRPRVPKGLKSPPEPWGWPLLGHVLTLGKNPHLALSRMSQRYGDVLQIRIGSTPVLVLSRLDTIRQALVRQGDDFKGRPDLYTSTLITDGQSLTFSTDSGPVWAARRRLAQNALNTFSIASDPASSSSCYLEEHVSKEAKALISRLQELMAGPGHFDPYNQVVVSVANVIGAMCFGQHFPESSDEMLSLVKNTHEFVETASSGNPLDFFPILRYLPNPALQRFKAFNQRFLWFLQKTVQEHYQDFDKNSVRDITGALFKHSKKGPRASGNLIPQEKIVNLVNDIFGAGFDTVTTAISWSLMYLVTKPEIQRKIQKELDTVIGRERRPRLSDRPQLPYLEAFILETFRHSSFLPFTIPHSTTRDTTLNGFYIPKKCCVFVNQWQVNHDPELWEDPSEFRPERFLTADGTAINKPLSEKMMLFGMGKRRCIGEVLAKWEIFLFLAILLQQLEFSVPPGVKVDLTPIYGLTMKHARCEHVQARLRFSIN
Chain of 3',5'-cyclic-AMP phosphodiesterase 4B (Homo sapiens) (Q07343 whole entry, looked up): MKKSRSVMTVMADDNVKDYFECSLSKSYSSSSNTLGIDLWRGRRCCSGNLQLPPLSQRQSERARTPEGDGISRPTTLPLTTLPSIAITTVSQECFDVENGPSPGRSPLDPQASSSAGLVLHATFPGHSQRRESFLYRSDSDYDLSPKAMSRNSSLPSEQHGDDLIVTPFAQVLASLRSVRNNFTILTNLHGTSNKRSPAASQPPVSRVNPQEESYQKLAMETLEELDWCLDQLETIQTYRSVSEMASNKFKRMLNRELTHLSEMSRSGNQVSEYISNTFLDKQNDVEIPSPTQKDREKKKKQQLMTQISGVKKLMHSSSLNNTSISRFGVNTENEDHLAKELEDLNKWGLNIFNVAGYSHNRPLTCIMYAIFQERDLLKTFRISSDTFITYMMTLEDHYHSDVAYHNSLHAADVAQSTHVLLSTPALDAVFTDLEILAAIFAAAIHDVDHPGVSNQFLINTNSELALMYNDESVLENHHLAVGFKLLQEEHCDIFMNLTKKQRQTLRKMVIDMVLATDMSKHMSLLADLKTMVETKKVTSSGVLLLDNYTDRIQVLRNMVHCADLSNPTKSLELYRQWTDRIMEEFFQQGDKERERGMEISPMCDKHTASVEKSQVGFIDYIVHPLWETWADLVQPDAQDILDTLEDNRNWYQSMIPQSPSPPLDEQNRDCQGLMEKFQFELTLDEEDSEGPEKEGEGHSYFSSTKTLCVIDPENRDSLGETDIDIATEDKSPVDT
Chain of Cytochrome P450 2C19 (Homo sapiens) (P33261 whole entry, looked up): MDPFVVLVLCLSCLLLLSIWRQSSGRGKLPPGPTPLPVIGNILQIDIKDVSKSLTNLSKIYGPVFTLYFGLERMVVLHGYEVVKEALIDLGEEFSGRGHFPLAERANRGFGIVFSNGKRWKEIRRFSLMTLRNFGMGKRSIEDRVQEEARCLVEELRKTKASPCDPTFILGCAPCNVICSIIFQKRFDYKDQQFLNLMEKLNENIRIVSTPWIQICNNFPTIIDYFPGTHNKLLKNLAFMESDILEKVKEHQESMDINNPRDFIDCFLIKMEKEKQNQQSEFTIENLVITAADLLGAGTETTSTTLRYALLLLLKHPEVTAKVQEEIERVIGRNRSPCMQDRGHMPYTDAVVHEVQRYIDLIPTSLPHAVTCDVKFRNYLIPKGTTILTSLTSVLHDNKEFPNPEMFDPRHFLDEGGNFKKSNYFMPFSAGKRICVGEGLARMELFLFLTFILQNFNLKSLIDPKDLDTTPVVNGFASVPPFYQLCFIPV
Chain of Cytochrome P450 2D6 (Homo sapiens) (P10635 whole entry, looked up): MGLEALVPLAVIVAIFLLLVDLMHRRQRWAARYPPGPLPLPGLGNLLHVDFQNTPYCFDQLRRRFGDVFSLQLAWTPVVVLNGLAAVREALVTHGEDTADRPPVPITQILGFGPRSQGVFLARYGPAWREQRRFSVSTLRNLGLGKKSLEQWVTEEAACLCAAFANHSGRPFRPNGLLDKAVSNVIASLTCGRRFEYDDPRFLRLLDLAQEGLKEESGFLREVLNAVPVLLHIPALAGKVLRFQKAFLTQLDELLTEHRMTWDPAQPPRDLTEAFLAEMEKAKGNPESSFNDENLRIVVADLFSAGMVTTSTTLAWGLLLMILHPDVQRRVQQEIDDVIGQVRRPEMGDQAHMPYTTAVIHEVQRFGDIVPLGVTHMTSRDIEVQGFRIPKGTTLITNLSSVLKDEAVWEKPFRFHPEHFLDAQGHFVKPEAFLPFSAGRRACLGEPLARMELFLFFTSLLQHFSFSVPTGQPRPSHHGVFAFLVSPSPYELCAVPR

Row | SMILES | Potency [1] | Potency [2] | Potency [3] | Potency [4] | Potency [5] | Potency [6] | Potency [7] | Potency [8]
1 | C[C@@H](C(=O)O)[C@@H]1C[C@@]1(C)[C@@H](NC(=O)OCc1ccccc1)c1ccccc1 | inactive | inactive | inactive | inactive |  |  |  | 
2 | C[C@@H](C(=O)Nc1ccc2ccccc2c1)[C@@H]1C[C@@]1(C)[C@@H](NC(=O)Oc1ccc(F)cc1)c1ccccc1 | inactive | inactive | inactive | inactive |  |  |  | 
3 | CCc1c2c(nc3ccc(OC)cc13)COC2 | 0.794 µM (active) | inactive | inactive | inactive |  |  |  | 
4 | C/C(=C\C1CCCCC1)C(NC(=O)c1ccc(C(F)(F)F)cc1)c1ccc(-c2ccccc2)cc1 (centres undefined) | inactive | inactive | inactive | inactive |  |  |  | 
5 | C[C@H](CO)NC(=O)[C@H]1C[C@@H]1[C@H](NP(=O)(c1ccccc1)c1ccccc1)c1ccccc1 | inactive | inactive | inactive | inactive |  |  |  | 
6 | CCCC/C=C/C(NC(=O)C(C)(C)C)c1ccccc1 (centres undefined) | 20 µM (active) | inactive | inactive | inactive |  |  |  | 
7 | OC1c2ccccc2-c2nc3ccccc3cc21 (centres undefined) | 0.126 µM (active) | inactive | inactive | inactive | 20 µM (active) |  |  | 
8 | C[C@@H](C(=O)NCc1ccccn1)[C@@H]1C[C@@]1(C)[C@@H](NC(=O)OCc1ccccc1)c1ccccc1 | 20 µM (active) | inactive | inactive | inactive |  | 2.51 µM (active) |  | 
9 | CCC/C=C(\CCC)C(NS(=O)(=O)c1ccc(C(F)(F)F)cc1)c1ccc(-c2ccccc2)cc1 (centres undefined) | inactive | inactive | inactive | inactive |  | 7.94 µM (active) |  | 
10 | COC(=O)[C@@]1(Cc2ccc(OC)cc2)[C@H]2c3cc(C(=O)N4CCCC4)n(Cc4ccc(Cl)c(C(F)(F)F)c4)c3C[C@H]2CN1C(=O)c1ccccc1 | 12.6 µM (active) | inactive | inactive | inactive |  |  |  | 
11 | COC(=O)[C@@H]1C[C@H]1[C@@H](NC(=O)c1cccnc1)c1ccccc1 | 12.6 µM (active) | inactive | inactive | inactive |  |  |  | 
12 | COC(=O)[C@@H]1C[C@H]1[C@@H](NC(=O)c1cc(C)on1)c1ccccc1 | 20 µM (active) | inactive | inactive | inactive |  |  |  | 
13 | C=C1C(=O)C=C2CN(C(=O)c3ccccc3)[C@@](Cc3ccc(F)cc3)(C(=O)OC)[C@@H]12 | 15.8 µM (active) | inactive |  | inactive |  | 5.01 µM (active) | 3.98 µM (active) | 7.94 µM (active)
14 | CCC/C=C(\CCC)C(NP(=O)(c1ccccc1)c1ccccc1)c1ccc(-c2ccccc2)cc1 (centres undefined) | 2.51 µM (active) | inactive |  | inactive |  | 7.94 µM (active) |  | 3.98 µM (active)
15 | COc1ccc2nc3c(c([Si](C)(C)C(C)(C)C)c2c1)Cn1c-3cccc1=O | 0.794 µM (active) | inactive |  | inactive | 2 µM (active) | 2 µM (active) |  | 1.58 µM (active)
16 | COc1ccc2nc3c(cc2c1)Cc1ccccc1-3 | 0.251 µM (active) | inactive |  | inactive | 6.31 µM (active) | 2.51 µM (active) | 6.31 µM (active) | 6.31 µM (active)

Row | SMILES | Potency [1] | Potency [2] | Potency [3] | Potency [4] | Potency [5] | Potency [6] | Potency [7] | Potency [8]
17 | CCC[C@@H]1C[C@@]1(CCC)C(NS(=O)(=O)c1cccc2cccnc12)c1ccc(Cl)cc1 (some centres undefined) | inactive | inactive |  | inactive |  | 3.16 µM (active) | 7.94 µM (active) | 0.794 µM (active)
18 | COC(=O)c1ccc(C(NC(=O)c2ccco2)[C@]2(C)C[C@H]2C2CCCCC2)cc1 (some centres undefined) | inactive | inactive |  | inactive |  |  |  | 7.94 µM (active)
19 | CCCC[C@@H]1C[C@H]1C(NC(=O)c1ccco1)c1ccc(C(=O)OC)cc1 (some centres undefined) | 3.98 µM (active) | inactive |  | inactive |  |  | 0.794 µM (active) | 
20 | CC[C@@H]1OC(=O)[C@@H](C)[C@H](O[C@@H]2C[C@@](C)(OC)[C@@H](O)[C@H](C)O2)[C@H](C)[C@H](O[C@@H]2O[C@@H](C)C[C@@H](N(C)C)[C@H]2O)[C@@](C)(O)C[C@H](C)C(=O)[C@@H](C)[C@H](O)[C@@]1(C)O | inactive | inactive | inactive |  | inactive | inactive |  | 
21 | C[C@@H](C(=O)NCCc1c[nH]c2ccccc12)[C@@H]1C[C@@]1(C)[C@@H](NC(=O)OCc1ccccc1)c1ccccc1 | 12.6 µM (active) | inactive |  | inactive |  | 0.794 µM (active) | 2.51 µM (active) | 3.16 µM (active)
22 | CC[C@H]1C2=C3C(CC[C@H]4C(OC)OC[C@](C)([C@@H]34)N(C(=O)OC(C)(C)C)C2)C(CO)C1CO (some centres undefined) | 12.6 µM (active) | inactive | inactive | inactive |  | inactive |  | 
23 | COC(=O)c1ccc(C23CC2(C(NP(=O)(c2ccccc2)c2ccccc2)c2ccccc2)C3)cc1 (centres undefined) | 15.8 µM (active) | inactive |  | inactive |  |  |  | 3.16 µM (active)
24 | Cc1cc(C(=O)N[C@@H](c2ccccc2)[C@]2(C)C[C@H]2[C@@H](C)C(=O)Nc2ccc3ccccc3c2)n(C)n1 | 12.6 µM (active) | inactive |  | inactive |  |  | 3.98 µM (active) | 0.794 µM (active)
25 | O=C(Cc1ccccc1I)Nc1ccccc1 | 12.6 µM (active) | inactive | inactive |  |  | 6.31 µM (active) |  | 
26 | COC(=O)[C@@]1(Cc2ccc(OC)cc2)[C@H]2c3cc(C(=O)N4CCCC4)n(CCc4c[nH]c5ccc(O)cc45)c3C[C@H]2CN1C(=O)c1ccccc1 | inactive | inactive |  | inactive |  |  | 3.16 µM (active) | 1.58 µM (active)
27 | COC(=O)[C@@]1(Cc2ccc(F)cc2)[C@H]2c3cc(C(=O)N4CCCC4)n(CCc4ccc(O)c(O)c4)c3C[C@H]2CN1C(=O)c1ccccc1 | 20 µM (active) | inactive |  | inactive |  |  | 3.16 µM (active) | 2.51 µM (active)
28 | COC(=O)[C@@]1(Cc2ccccc2)[C@H]2c3cc(C(=O)N4CCCC4)n(Cc4ccc(O)c(OC)c4)c3C[C@H]2CN1C(=O)c1ccccc1 | 25.1 µM (active) | inactive |  | inactive |  | 0.501 µM (active) | 2.51 µM (active) | 2 µM (active)
29 | COC(=O)[C@@]1(Cc2ccc(F)cc2)[C@H]2c3cc(C(=O)N(C)C)n(Cc4ccc(C)c(F)c4F)c3C[C@H]2CN1C(=O)c1ccccc1 | inactive | inactive |  | inactive |  |  |  | 0.794 µM (active)
30 | CCCC[C@@H]1C[C@H]1C(NC(=O)c1cccs1)c1ccccc1C(F)(F)F (some centres undefined) | 6.31 µM (active) | inactive |  | inactive |  | 0.631 µM (active) |  | 3.16 µM (active)
31 | COC(=O)[C@@]1(Cc2ccc(F)cc2)[C@H]2c3cc(C(=O)N4CCCC4)n(Cc4ccc(C)c(F)c4F)c3C[C@H]2CN1C(=O)c1ccccc1 | inactive | inactive |  | inactive |  |  |  | 2.51 µM (active)
32 | c1ccc2c(c1)Cc1cc3ccccc3nc1-2 | 0.1 µM (active) | inactive |  | inactive | 12.6 µM (active) | 5.01 µM (active) | 10 µM (active) | 20 µM (active)
